# Tg IFNy HTS – blocks Toxoplasma gondii growth in the presence of IFN-gamma | Toxoplasma gondii growth in IFN-gamma-treated host cells; stronger effect = lower value | activity change, negative = inhibition, % (test concentration not listed) | actives 3.8% (n = 69,000) | AID 1259416; in the data active = activity change below about -70%, passing the limit was not always enough;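 note: host cells are HeLa cells infected with Toxoplasma gondii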
# Hits are given with their value; – = inactive; ! = not active in a repeat. This is one part of a sample in which hits are shown more often than they occur.
SMILES,Tg IFNy HTS
CCOC(=O)[C@@]12CCCN(Cc3ccccn3)C[C@@H]1CN(C(C)C)C2,–
NCCc1cccc(-c2cc(NCCO)nc3[nH]ccc23)c1,–
COc1ccc(-c2cc(NC(=O)c3cnc(SC)nc3)n(C)n2)cc1,–
CCO[C@H]1COC[C@@H]1NC(=O)Cc1c(C)[nH]c2ccccc12,–
COc1cccc(CCNC(=O)c2c(O)c3ccccc3[nH]c2=O)c1,–
COc1ccc(-c2nc(NCCCN3CCN(c4ccc(F)cc4)CC3)c3ccccc3n2)cc1,–
COc1nccnc1-c1cccc(C(C)N2CCCC2)c1 (stereo not drawn),–
O=C(c1ccc(=O)[nH]c1)N1CCC(N2CCCC(C(=O)N3CCCC3)C2)CC1 (stereo not drawn),–
Fc1cccc(NC(=S)Nc2ccc(Cl)cn2)c1,–
Cc1nc2sccn2c(=O)c1CCN1CCC(=C(c2ccc(F)cc2)c2ccc(F)cc2)CC1,-77.1!
CCCCOc1c(C(=O)c2c(F)cc(C)cc2F)cnc2n[nH]cc12,-92
CC(=O)CC1N(Cc2ccccc2)C(=O)C2N(C3CCCCC3)C(=O)C3CC(=O)OC312 (stereo not drawn),–
CC(C)n1cnc2c(-c3cccnc3)nc(C3CCN(Cc4ccccn4)CC3)cc21,–
COC(=O)c1c(NCc2ccc3c(c2)OCO3)c2cccc(Cl)c2[nH]c1=O,–
O=C(CCSc1ccccc1)Nc1ccc(Cl)c(Cl)c1,–
Cc1ccc(-c2cn[nH]c2C2CCCN(C(=O)c3ccc[nH]3)C2)cc1 (stereo not drawn),-91.9
COc1ccc(C(=O)NCCc2sc(-c3ccc(OC)cc3)nc2C)cc1,–
C/C=C/c1ccc(C2[C@H]3CNC[C@@H]2N3C(=O)NCCC)cc1 (stereo partly drawn),–
Cc1cc(C)n(CCNc2ncnc3sc(C)c(C)c23)c(=O)n1,–
CCc1nc(CN2CCN(CCn3cncn3)CC2)c(C)[nH]1,–
Clc1ccc(CSc2nc(NCc3ccccc3)c3ccccc3n2)cc1,-72
CCOc1cc(C(=O)NCCc2csc(-c3cccc(F)c3)n2)cc(OCC)c1OCC,–
Cc1cnc(NCCCN2CCCC2)nc1N(C)C,–
CC(C)(C)NS(=O)(=O)c1ccc(CCC(=O)N2CCCCCC2)cc1,–
Cc1[nH]c2ccccc2c1CC(=O)N1Cc2cnc(CC(C)C)nc2C1,–
SMILES,Tg IFNy HTS
CN(C)C(=O)N1CCC(c2cc3c(ncn3C)c(NCc3ccccc3)n2)CC1,–
CCC(=O)N1CCC2(CC1)Nc1ccc(Cl)cc1-n1cccc12,–
CCCC#Cc1ccc2c(c1)O[C@@H](CN(C)Cc1ccccn1)[C@@H](C)CN([C@H](C)CO)S2(=O)=O,–
CSC1=NCCN1CC(=O)c1ccc(F)cc1,–
O=C(O)C1CC(N2CCOCC2)CCN1C(=O)c1ccccc1 (stereo not drawn),–
Cc1ccc(S(=O)(=O)N(C)C[C@H]2OCCCC[C@H](C)Oc3ccc(NC(=O)c4ccncc4)cc3C(=O)N([C@@H](C)CO)C[C@H]2C)cc1,–
Cc1cc(-c2cc(=O)n(CC(=O)NC3CCCCCC3)nc2C(C)C)on1,–
Cc1cccc(Nc2nc(C(=O)Nc3cccc(Cl)c3)nc3ccccc23)c1,–
O=C(c1cc(-c2ccnn2C2CCCC2)n2ccccc12)N1CCCCC1,–
CCc1ccc(Nc2nc(C(=O)NC3CCCC3)nc3ccccc23)cc1,–
COC(=O)c1ccccc1-c1ccccc1C(=O)OC,–
O=C(O)CC1CC2(CCN(C(=O)Cc3cccnc3)CC2)Oc2ccccc21 (stereo not drawn),–
Cc1cnc(C)c(N2CCN(Cc3ccc4cccc(O)c4n3)CC2)n1,–
Cc1ccccc1CN1C[C@@H]2c3nc(N4CCCC(C)C4)ncc3CS(=O)(=O)[C@H]2C1 (stereo partly drawn),-86.2
CCCNC(=O)N(C)C[C@H]1Oc2cc(C#C[C@H](C)O)ccc2S(=O)(=O)N([C@@H](C)CO)C[C@H]1C,–
CC(C)N(Cc1ccccc1)C(=O)c1cc2cccnc2n(Cc2ccc(F)cc2)c1=O,-95.6
O=C(NC(=O)c1cnccc1C(F)(F)F)Nc1ccc(Cl)cc1Cl,–
COc1ccc(-c2cc(-c3ccccc3)c3c(N)c(S(C)(=O)=O)sc3n2)cc1,–
COc1cccc(S(=O)(=O)N2CCCC3(CN(C(C)=O)CCO3)C2)c1 (stereo not drawn),–
Cc1ccc(S(=O)(=O)N(C)C[C@H]2OCCCC[C@H](C)Oc3ccc(NC(=O)c4ccncc4)cc3C(=O)N([C@H](C)CO)C[C@@H]2C)cc1,–
CC1CCN(S(=O)(=O)c2ccc3c(c2)CCC(=O)N3CC(=O)N2CCC3(CC2)OCCO3)CC1,–
CCc1ccc(CN(Cc2ccncc2)Cc2ccc(F)cc2)nc1,–
O=C(c1ccc(=O)[nH]c1)N1CCC(Cc2nncn2-c2ccccc2)CC1,–
CC[C@H](CO)Nc1nc(Nc2cccc(-c3ccccn3)c2)c2ncn(C(C)C)c2n1,-79
CCN(CC)c1ccc(C2=NNC(=O)CC2C)cc1[N+](=O)[O-] (stereo not drawn),-98
SMILES,Tg IFNy HTS
CCN(CC)Cc1cnc2n1CCN(C(=O)Cc1ccsc1)CC2,–
COc1cc(-c2nc(CSc3nc4c(=O)[nH]c(C)nc4n3C)c(C)o2)cc(OC)c1OC,–
CCOc1ccc(C(=O)NC2CCN(S(=O)(=O)c3ccccc3)CC2)cc1,-84
O=C(O)c1cc(-c2ccccc2)c(C(F)(F)F)s1,–
COc1ccc(S(=O)(=O)CCNC(=O)c2n[nH]c3c2CC(C(C)(C)C)CC3)cc1 (stereo not drawn),–
CSc1ccc(-c2noc(-c3nnn(Cc4nc(-c5ccccc5)oc4C)c3C)n2)cc1,–
CN(C)C1CCCN(C(=O)c2cc3c([nH]c2=O)CCC3)CC1 (stereo not drawn),–
COc1ccccc1CNC(=O)c1nc(-c2ccc(C)cc2)n2c1CCCCC2,-115
O=C1NC(C(=O)N2CCc3[nH]nc(-c4ccc(C(F)(F)F)cc4)c3C2)CO1 (stereo not drawn),–
Cc1ccc(C(=O)N2CC[C@@H]3OCCN(Cc4cccnc4)[C@@H]3C2)s1,–
CC(C)c1cncnc1-c1cccc(C(=O)O)c1,–
O=S(=O)(c1ccc2c(c1)CCCC2)N1CCC2(CC1)Nc1ccccc1-n1cccc12,–
CCCCOc1ccc(C(=O)NCCc2sc(-c3ccc(Cl)cc3)nc2C)cc1,-74
CC(O)c1cccc(-c2cc(NC3CCNCC3)nc3[nH]ccc23)n1 (stereo not drawn),-93
CN(C)CCOc1ccc(/C(=C(/CCCl)c2ccccc2)c2ccccc2)cc1,-88
Cc1ccccc1C(=O)Nc1ccc(-c2nc(Cn3nc(C)c(C)c3C)c(C)o2)cc1,-97.0
COCCN1CC2(CCC1=O)CCN(S(=O)(=O)C1CC1)CC2,–
COc1ccc(-n2nc3ccc(NC(=S)NC(=O)c4cccs4)cc3n2)cc1,–
Cc1nn2c(C3CCCN(C(=O)OC(C)(C)C)C3)ccnc2c1-c1cccs1 (stereo not drawn),-77.0
